Rows were chosen to be rich in hits. Some 1.3% of all compounds tested hit in one or more screens of this group.
LANA DNA inh: inhibitors of KSHV C-LANA binding to DNA, primary screen, biochemical, fluorescence polarization, FAM-LBS DNA, MBP-C-LANA, single point. hit rate 0.078% among 340,000. inhibition, % at 9 µM. Kaposi's sarcoma herpesvirus LANA C-terminal domain (residues 932-1162) DNA binding;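 active = highest replicate inhibition at or above 60% at 9 µM, even if other replicates fall short; inactive = all replicates below 60% inhibition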;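 note: 0% = neutral control wells and 100% = 4 µM acridine orange control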
LANA-H2B inh: blockers of LANA interaction with H2A/H2B – biochemical, FP readout, HTS, primary screen; Protein LANA1 (Human herpesvirus 8 type P (isolate GK18)), Q9QR71; cell-free LANA-H2A/H2B peptide, fluorescence polarization; inhibition, % (test concentration not listed); hit rate 0.6% among 320,000; AID 2629, 2010; in the data active = inhibition mostly above about 10%, no sharp cut-off; inactive = mostly below about 6.7%
RTF Ca sens act: cardiac RTF calcium sensitivity activators, primary screen, biochemical, IANBD-TnC fluorescence, EC20 calcium; activation, % at 7.2 µM; hit rate 0.24% among 340,000; IANBD-labeled TnC RTF fluorescence at EC20 calcium; 0% EC20 calcium, 100% full calcium;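 active = activation above the mean over all tested compounds plus 3 SD, cut at about 30% in these data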;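 note: rise in fluorescence read as greater calcium sensitivity of cardiac thin filaments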
Keap1 Nrf2 FP: Keap1-Nrf2 protein-protein interaction inhibitors, primary screen, biochemical, fluorescence polarization, single point; Kelch-like ECH-associated protein 1 (Homo sapiens), Q14145; Keap1 Kelch-Nrf2 peptide fluorescence polarization, 1536-well; inhibition, % at 9.4 µM; hit rate 0.15% among 340,000; in the data active = inhibition above about 12%;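 note: human Keap1 Kelch domain with fluorescein labeled Nrf2 9mer peptide probe; 0% = neutral control wells and 100% = peptide positive control; higher means more block of Keap1 binding to Nrf2 peptide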
RTF Ca sens inh: cardiac RTF calcium sensitivity inhibitors, primary screen, biochemical, IANBD-TnC fluorescence, EC70 calcium; IANBD-labeled cardiac RTF, Ca2+ fluorescence; inhibition, % at 7.15 µM; hit rate 0.12% among 340,000;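 active = inhibition above the mean inhibition of all tested compounds plus 3 SD, cut at about 17% in these data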;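 note: assay run at fixed EC70 calcium of 1.6 mM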
eLon inh: inhibitors of E. coli Lon protease, primary screen, biochemical, fluorescence polarization. purified E. coli Lon protease. hit rate 0.42% among 360,000. AID 602123, 2011. inhibition, % at 7.94 µM; in the data active = inhibition above about 13%, passing the limit was not always enough;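 note: 0% = enzyme with probe and DMSO and 100% = no enzyme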
Target sequence (P0A9M0 whole entry, looked up): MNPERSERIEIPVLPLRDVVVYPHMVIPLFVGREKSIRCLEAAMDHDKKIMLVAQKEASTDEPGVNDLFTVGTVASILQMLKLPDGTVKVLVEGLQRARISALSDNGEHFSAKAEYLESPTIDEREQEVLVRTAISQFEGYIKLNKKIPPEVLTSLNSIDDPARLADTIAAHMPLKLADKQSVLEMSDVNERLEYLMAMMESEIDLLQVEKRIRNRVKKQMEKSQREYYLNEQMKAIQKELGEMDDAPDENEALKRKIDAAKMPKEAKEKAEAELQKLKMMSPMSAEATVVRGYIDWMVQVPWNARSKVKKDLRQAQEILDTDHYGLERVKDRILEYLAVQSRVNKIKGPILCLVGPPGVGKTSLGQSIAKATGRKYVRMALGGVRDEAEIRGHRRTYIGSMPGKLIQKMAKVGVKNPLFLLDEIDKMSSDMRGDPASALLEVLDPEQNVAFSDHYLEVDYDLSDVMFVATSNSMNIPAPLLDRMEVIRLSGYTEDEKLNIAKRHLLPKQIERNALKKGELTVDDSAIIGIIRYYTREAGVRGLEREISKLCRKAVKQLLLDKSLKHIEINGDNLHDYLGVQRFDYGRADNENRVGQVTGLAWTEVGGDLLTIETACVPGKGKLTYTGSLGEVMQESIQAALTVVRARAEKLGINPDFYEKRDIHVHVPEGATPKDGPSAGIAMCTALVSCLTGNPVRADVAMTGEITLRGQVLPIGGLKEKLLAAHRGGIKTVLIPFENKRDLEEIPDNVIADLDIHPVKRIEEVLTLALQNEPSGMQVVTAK
eLon confirm: E. coli Lon protease inhibitor retest, confirmation, biochemical, fluorescence polarization | hit rate 31% among 1,400 | inhibition, % at 7.94 µM | AID 602230, 2012 | shares compounds with eLon inh | purified E. coli Lon; in the data active = inhibition above about 16%;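 note: 0% = enzyme with probe and DMSO and 100% = no enzyme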
Numbers without * were called inactive; i = inactive; nt = not tested or not shown; + = active, no number.

SMILES | LANA DNA inh | LANA-H2B inh | RTF Ca sens act | Keap1 Nrf2 FP | RTF Ca sens inh | eLon inh | eLon confirm
CCOC(=O)c1cc(OC(=O)c2ccccc2)n(-c2ccccc2)n1 | 0 | -1 | 3 | -3 | -7 | -2 | nt
Cc1cccc(NC(=O)C2CCCN(S(=O)(=O)c3c(C)nn(C)c3C)C2)n1 (stereo unspecified) | -3 | 1 | -1 | -1 | -10 | 12* | -9
CCCC(c1nnnn1CCOC)N1CCN(C(=O)c2ccco2)CC1 (stereo unspecified) | -1 | -8 | 2 | 1 | -3 | 29* | -7
NC(=O)c1ccccc1Nc1nc(NCCO)nc(N2CCCC2)n1 | 0 | -1 | 4 | 2 | -10 | -5 | nt
COc1ccc(/C=C/C(=O)c2ccc3c(c2)OCO3)c(OC)c1 | 1 | -1 | -3 | 3 | -14 | -5 | nt
CC(NS(=O)(=O)c1ccccc1)C1CC2CCC1C2 (stereo unspecified) | 0 | -2 | 3 | -2 | 2 | 23* | -2
COCCNC(=O)C(=O)NCCN1CCNCC1 | -1 | 2 | -3 | 1 | -7 | -1 | nt
CSc1ncccc1C(=O)N1CCN(S(=O)(=O)c2ccc(C)cc2)CC1 | 1 | 2 | -8 | 1 | -2 | 17* | 0
Cn1cnnc1SCC(=O)Nc1ccc2ccccc2c1 | -1 | 2 | -2 | -1 | -2 | 14* | 1
CCN(CC)c1ccc(/C=N/NC(=O)CNC(=O)c2ccc3c(c2)OCCO3)cc1 | 2 | 8 | -5 | 0 | 1 | -6 | nt
Cc1cc(/C=N/NC(N)=S)c(O)c(/C=N/NC(N)=S)c1 | 32 | 0 | 166* | 0 | -266 | + | 189*
CN(C)C(CNC(=O)CCc1nc2sc3c(c2c(=O)[nH]1)CCCC3)c1ccccc1 (stereo unspecified) | -1 | -3 | -4 | -3 | -13 | -8 | nt
COc1ccc(CNCC(O)(c2ccc(Cl)cc2)c2ccc(Cl)cc2)cc1 | 1 | 7 | 3 | -3 | 2 | 48* | -1
N=c1c2c(-c3ccccc3)c(-c3ccccc3)n(Cc3ccco3)c2ncn1CCCN1CCOCC1 | 0 | -3 | -5 | 0 | 2 | 14* | -1
COc1cc(NC(=O)CSc2nc3c(c(=O)[nH]2)CCCC3)cc(OC)c1OC | 1 | -5 | 5 | -5 | -11 | 16* | 1
CC(=O)N(C(C)=O)c1ccc2c(c1)OCCO2 | nt | nt | nt | nt | nt | -3 | nt
CC1CCCC(C)N1C(=O)COc1ccc(C(=O)Nc2ccccc2N2CCOCC2)cc1 (stereo unspecified) | -1 | 3 | 3 | -5 | -7 | 20* | 12
COc1ccc(C2CC(=O)C(C=NCCCO)=C(O)C2)cc1 (stereo unspecified) | 9 | 3 | 8 | 5 | -11 | 44* | 42*
Cc1nc(=S)c2c([nH]1)-c1ccccc1CC21CCCCC1 | 0 | -7 | nt | -2 | nt | 6 | nt
CCCCNC(=O)C1c2cc(OC)c(OC)cc2C(=O)N(C)C1c1ccc(OC)cc1 (stereo unspecified) | -1 | -3 | -1 | 0 | -6 | -6 | nt
COc1ccc(NC(=O)c2cccc(N3C(=O)c4cccc([N+](=O)[O-])c4C3=O)c2)cc1 | 1 | 8 | -4 | 1 | -8 | 19* | 0
CCN(CC)CCCNc1ccc2ncn3c4ccc(O)cc4c(=O)c1c23 | 147* | nt | 292* | 108* | -340 | + | +
O=C(COC(=O)c1cccnc1Cl)NCCC1=CCCCC1 | -2 | -5 | 7 | 6 | -1 | -9 | nt

High-throughput results: PubChem, several laboratories
